Among the data in PubChem BioAssay AID463173 (ICCB-Longwood Screening Facility, Harvard Medical School, 2010) are survival values, retold here.

The campaign covered roughly 52,000 compounds. About 1,700 (3.3%) were called active. Many of the other results were omitted from the sample, so actives are more common in it than they were. Values without a mark were called inactive. No stated cut-off is given here; in the data, active means survival mostly below about 52% (no sharp cut-off); inactive means mostly above about 56%.

This assay relates to Wild type. As to the kind of experiment: growth inhibition of S. aureus wild type versus tarO mutant, primary screen, teichoic acid synthesis inhibitors, RN4220, OD600 (AID 463173). Particulars: S. aureus RN4220 wild type/DeltatarO growth, OD600, 18 h, stronger effect = lower value, screened at 18.75 µg/mL (by protocol).
In the case of `CCc1ccc(NC(=O)N(Cc2c[nH]c3ccccc23)C2CCCCC2)cc1`, the survival is 93%.
`Cc1ccc(CSc2nnc(-c3ccc(O)cc3)o2)cc1`: the survival was 108%.
On to `Cc1ccc(-n2ncc3c(NCCc4ccccc4)ncnc32)cc1`, for which the survival was 76%.
With `COc1ccccc1-c1nnc(SCC(=O)c2ccc(F)cc2)n1-c1ccccc1` the figure was 0% (active); with `CC(=O)c1nn(-c2ccc(OC(F)(F)F)cc2)nc1Nc1ccc(C)cc1`, 96%.
Regarding `CCc1ccccc1NC(=O)CCCN1C(=O)CCn2nc(-c3cn(C)c4ccccc34)cc21`, the survival was 134%.
`O=C1c2[nH]nc(-c3ccc(F)cc3)c2C(c2ccccc2F)N1c1ccccc1` (configuration not stated): the survival was 4% (active).
In the case of `COc1ccccc1CNC(=O)C1CCN(S(=O)(=O)c2cn(C)cn2)CC1` it was -3% (active); in that of `Cc1sc(-n2cccc2)c(C(C)NC(=O)Nc2ccccc2Cl)c1C` (configuration not stated), 77%; in that of `Cc1cc(C)n(C(=O)CNc2ccccc2Cl)n1`, 103%.
Take `N#Cc1ccccc1NC(=O)Cn1cnc2onc(-c3cccc(F)c3)c2c1=O`: the survival is 105%.
On to `Cc1ccc(-c2nc3ccc(Cl)cn3c2Nc2ccc3c(c2)OCCO3)o1`, for which the survival was 88%.
In the case of `O=C(NCCc1ccccc1)C(=O)NCC(c1ccco1)S(=O)(=O)c1cccs1` (configuration not stated) it was 75%; in that of `Cc1cc(C)cc(-n2cnc3cc(C(=O)NCCc4ccccc4)ccc32)c1`, 73%.
In the case of `CCOC(=O)C1CCCN(c2c(C(=O)c3ccccc3)cnc3ccc(F)cc23)C1` (configuration not stated) it was 22%; in that of `COc1cc(OC)c(NC(=O)Nc2cccc(OCc3cc(=O)n4ccccc4n3)c2)cc1Cl`, 87%; in that of `C=C(C)CSc1nc2sc3c(c2c(=O)n1CCCC)CCCC3`, 0% (active).
With `COC(=O)COc1ccc(S(=O)(=O)N2CCCCC2)cc1C` the figure was 117%; with `O=C(CSc1nc2c([nH]c3ccccc32)c(=O)n1-c1ccccc1)N1CCCc2ccccc21`, 128%.
For `Cc1cccc2c1-c1sc(C(=O)N(C)c3cccc(C(F)(F)F)c3)cc1CO2`, the survival was 24%.
As for `O=C(CCC1N=C2c3ccccc3N=C(SCc3ccccc3F)N2C1=O)NCc1ccc(F)cc1` (configuration not stated), the survival is 73%.
On to `CCOC(=O)CC(NC(=O)CCc1c(C)nc2cc(-c3ccccc3)nn2c1C)c1ccc(C)cc1` (configuration not stated), for which the survival was 128%.
With `Cc1ccccc1NC(=O)Cn1c(=O)n(CCCC(=O)NCc2ccc3c(c2)OCO3)c(=O)c2ccccc21`, the survival is 91%.
`Cc1oc(-c2ccc(C(=O)Nc3cccc(C(F)(F)F)c3)cc2)nc1CSc1ccccc1`: the survival was 57%.
In the case of `CC1Cc2ccccc2N1C(=O)c1nc2ccccc2s1` (configuration not stated), the survival was 113%.
As for `COc1ccc(C(=O)Nc2ccc(-c3nnc4n3CCCCC4)cc2)cc1OC`, the survival is 65%.
`COc1ccc2c(c1)c1c(c(=O)n(-c3ccccc3C)c(=O)n1C)n2C`: the survival was 81%.
With `COc1ccc(C2=C(C)C(N3CCC(C(=O)NCc4ccco4)CC3)=NS2(=O)=O)cc1`, the survival is 56%.
With `CCc1ccc(OCC(=O)Nc2ccc3oc(-c4ccc(OC)cc4)nc3c2)cc1`, the survival was 79%.
`CC1CCN(S(=O)(=O)c2ccc3c(ccn3CC(=O)NCc3ccccc3F)c2)CC1`: the survival is 53%.
In the case of `CC(=O)c1cccc(NC(=O)c2cc(-c3ccc4c(c3)OCCO4)on2)c1` it was 77%; in that of `O=C(c1ccc(F)cc1)n1nc(-c2ccccc2)nc1NCc1ccco1`, 9% (active); in that of `Cc1ccc(Cl)cc1-n1ncc2c(NCc3ccc(F)cc3)ncnc21`, 73%.
Turning to `CCN1CCC(N(Cc2ccc(F)cc2)C(=O)Nc2cc(Cl)ccc2C(=O)OC)CC1`, the survival was 80%.
Regarding `CCOC(=O)c1cccc(NC(=O)NCc2cccn2Cc2ccccc2)c1`, the survival was 123%.
With `COc1ccccc1-c1ncnn1-c1sc2c(c1C#N)CCCCC2` the figure was 1% (active).
In the case of `Cc1c(Cl)cccc1NC(=O)C(CCS(C)(=O)=O)N1Cc2ccccc2C1=O` (configuration not stated) it was 74%; in that of `Cc1cc(C)c(Cn2c(C3CC(=O)N(c4ccc(F)cc4)C3)nc3ccccc32)c(C)c1` (configuration not stated), 86%; in that of `COCCCNC(=O)CSc1nc2cc3c(cc2c(=O)n1CCCC(=O)NCc1ccc(OC)cc1)OCO3`, 70%.
With `COc1ccc(-c2nc3scc(CCNS(=O)(=O)c4cccs4)n3n2)cc1` the figure was 1% (active); with `Cc1cc2ccccc2n1-c1ccc(C(=O)N2CCC(C(=O)NCc3ccc(Cl)cc3)CC2)s1`, 63%; with `COc1cccc(CNC(=O)CC(c2ccc(F)cc2)N2Cc3ccccc3C2=O)c1` (configuration not stated), 82%.
For `CCCCCOC(=O)CSc1ncnc2sc3c(c12)CCC(C)C3` (configuration not stated), the survival is -1% (active).
With `Cc1ccc(CCNC(=O)c2oc(=O)c3ccccc3c2-c2ccc(C)cc2)cc1` the figure was 17%.
With `CC(C)(C)c1ccc(C(=O)N2CCCC(c3nc4c(nnn4Cc4cccc(F)c4)c(=O)[nH]3)C2)cc1` (configuration not stated) the figure was 17%.
Take `CCn1cc2nc(SCc3cccc(C(F)(F)F)c3)n(Cc3ccc(OC)cc3)c(=O)c2n1`: the survival was 71%.
In the case of `COc1ccc(CNC(=O)CCC2N=C3c4ccccc4N=C(SCc4ccccc4F)N3C2=O)cc1` (configuration not stated) it was 10% (active); in that of `CC(C)CCOc1ccc(Cn2c(=O)oc3ccccc32)cc1`, 121%; in that of `CCOC(=O)c1c(C)[nH]c(C)c1S(=O)(=O)N1CCC(C(=O)NCc2cccc(C)c2)CC1`, 76%.
`O=C(Nc1ccccc1)N(Cc1c[nH]c2ccccc12)C1CCCCCC1`: the survival is 48%.
Turning to `COc1ccc(C)c2sc(N3CCN(C(=O)c4ccco4)CC3)nc12`, the survival was -1% (active).
With `CCCOc1ccc(Nc2cc(C)nc(C)n2)cc1` the figure was 82%.
For the compound `CCCCn1cc(S(=O)(=O)c2ccc(CC)cc2)c(=O)c2cc(F)c(N3CCOCC3)cc21`, the survival is 73%.
Turning to `CCOc1ccc(C(=O)/C=C/c2cn(CC(O)CN3CCCCCC3)c3ccccc23)cc1` (configuration not stated), the survival is 26% (active).
Regarding `COCCNC(=O)CSc1nc(-c2ccccc2)[nH]c1-c1ccc(OC)cc1`, the survival was 74%.
Turning to `COc1ccc(Cl)cc1NC(=O)CSc1nc2ccccc2nc1N1CCCCC1`, the survival was -9% (active).
`CCOc1ccc(N(C)C(=O)C2CCN(S(=O)(=O)c3c(C)noc3/C=C/c3ccc(C)cc3)CC2)cc1`: the survival was 153%.
